# Experimental data: the supplement of paper PMC5940239
# A number with no mark means an inactive call.
# Tested on: Madurella mycetomatis MM55
# Test: percent growth relative to solvent control; higher = less inhibition, active = 20 or less
# Details: 100 µM; 7 days
row,Structure (SMILES),percent growth [%]
1,NC(=O)c1cc(-c2ccsc2)ccc1OCCOc1ccccc1,103
2,CCNC(=O)C(C)Nc1nc(-c2cccnc2)nc2sc(C)c(C)c12 (centres undefined),90.4
3,CCC(Sc1nc2ccccc2o1)C(=O)Nc1nnc(C)s1 (centres undefined),40.9
4,Cn1ncc2c(N3CCOCC3)nc(NCCc3c[nH]c4ccccc34)nc21,37.3
5,Nc1ncc(-c2ccc(C(F)(F)F)nc2)cc1-c1ccc(C(F)(F)F)nc1,94.5
6,Cc1cc(Nc2ccncc2)n2nc(C)c(-c3ccccc3Cl)c2n1,103
7,Cc1noc(C)c1C(=O)N1CCCC(c2[nH]c3c(C)cccc3c2-c2ccncc2)C1 (centres undefined),51.6
8,Cc1cccnc1NC(=O)c1cccc(OCc2c(C)noc2C)c1,85.1
9,C[C@H](C(N)=O)N1CCCC[C@@H]1c1ccc(OCc2cccc(F)c2)cc1,92
10,CC(Oc1cccc(Cl)c1)C(=O)Nc1ccc2oc(-c3ccncc3)nc2c1 (centres undefined),51.2
11,O=C(N[C@H](Cc1ccccc1)C(=O)Nc1ccccc1N1CCOCC1)c1cccs1,36.5
12,CC(C)n1ncc2c(C(=O)NCC(c3cccs3)N3CCOCC3)cc(-c3ccccc3)nc21 (centres undefined),76
13,O=C(Nc1nnc(S)s1)c1cc(Br)ccc1Cl,97
14,CNC(=O)CNc1nc(-c2ccccn2)nc2scc(-c3ccccc3)c12,30.8
15,COc1ccc(Cl)cc1NC(=O)CN(C)C(=O)c1cnn(-c2ccccc2)n1,30.8
16,COc1cc(NC(=O)Cc2nn(C)c(=O)c3ccccc23)ccc1Cl,116
17,CS(=O)(=O)c1ccccc1C(=O)N(Cc1ccccc1)c1ccccc1,91
18,CCc1nc2ccc(Cl)cn2c1C(=O)NCc1ccc(N2CCC(c3ccc(OC(F)(F)F)cc3)CC2)cc1,126
19,O=C(C1CCCCC1)N1CC(=O)N2CCc3ccccc3C2C1 (centres undefined),92.7
20,Cc1cc(NC(=O)c2ccc(S(=O)(=O)N(Cc3ccccc3)C(C)C)cc2)no1,92.5

row,Structure (SMILES),percent growth [%]
1,OC[C@H]1O[C@@H](n2c3ccc(Cl)cc3c3c(-c4cc5ccccc5o4)ncnc32)C(O)[C@H]1O (some centres undefined),121
2,Cc1ccc(NC(=O)c2nc[nH]c2C(=O)Nc2nc3ccccc3[nH]2)c(C)c1,147
3,Brc1c(-c2ccc3c(c2)OCO3)nc2ncccn12,85.6
4,NCCCC(N)(C(=O)O)C(F)F (centres undefined),133
5,O=C(NCc1cc(Cl)cc(Cl)c1)c1c(C(F)(F)F)nc2ccccn12,107
6,CCN(CC)S(=O)(=O)c1ccc(Cl)c(C(=O)Nc2ccc3nc(C)sc3c2)c1,119
7,O=C(NCCc1c[nH]c2ccccc12)c1cc2ccccc2oc1=O,109
8,CC(C)(C)c1cc(C(=O)N2CCN(c3nccnc3C#N)CC2)n(Cc2ccccc2)n1,56.8
9,CCCS(=O)(=O)N1CCC(CO)(Cc2ccccc2C(F)(F)F)CC1,37.4
10,CC(C)(C)C(=O)N(CCCCCCN1C[C@H](O)[C@@H](O)[C@H](O)[C@H]1CO)C1CCCCCC1,86.6
11,Cc1cc(C(=O)Nc2ccc(-c3ccccc3)cc2)no1,199
12,COc1cc(Br)cc2cc(C(=O)Nc3cccc(C(F)(F)F)c3)c(=O)oc12,125
13,COC(=O)Nc1nc2cc(C(=O)c3ccccc3)ccc2[nH]1,111
14,CCOC(=O)NC(=O)c1ccsc1NC(=O)c1nc2ccccc2s1,78.6
15,O=C(Nc1cnc2ccccc2c1)c1cccc(-n2cnnn2)c1,94.2
16,Cc1cc2nc(NC(=O)C(C)(C)C)nc(Cl)c2n1Cc1ccc(Cl)cc1,82.9
17,Nc1ncnc2c1ncn2[C@@H]1O[C@H](COS(=O)(=O)NC(=O)c2ccccc2O)[C@@H](O)[C@H]1O,60.6
18,O=C(Nc1ccc2c(c1)B(O)OC2)c1ccccc1C(F)(F)F,150
19,Cc1cc(C)cc(COc2ccc3c(C)c(CCC(=O)O)c(=O)oc3c2C)c1,84.8
